{"source": "PubChem BioAssay (NCI)", "note": "Compounds without any hit were thinned out: in the full panel of roughly 83,000, 20% have a hit.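 Cell lines were cultured in 96-well plates, exposed to a single compound concentration, and assessed for percent growth 48 hours later.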 Unmarked numbers belong to inactive results. Active and inactive are the calls of the source. The calls were made as follows: active = growth percent below 10; inactive = the rest.", "data": [{"tested_on": "HL-60(TB) leukemia", "assay": "NCI-60 one-dose screen, 48 h (100 = growth as untreated, 0 = no growth, -100 = all killed)", "settings": "10 µM unless noted", "values": [{"smiles": "O=C1NC(=O)/C(=C/C=C/c2ccccc2)S1", "growth": "-29.3% (active)"}, {"smiles": "C/C(Cc1ccc(Cl)cc1)=C(/c1ccc(Cl)cc1)c1ccc(OCCN2CCCC2)cc1", "growth": "54.7%"}, {"smiles": "CCCCN=C(N)c1ccc(OCCSCCOc2ccc(C(N)=NCCCC)cc2)cc1", "growth": "38.8%"}, {"smiles": "COc1ccc2c(c1)C/C(=C\\c1cc(-c3cc(OC)c(OC)c(OC)c3)n[nH]1)C2=O", "growth": "79%"}, {"smiles": "CCOC(=O)c1c(N)sc2cc(O)ccc12", "growth": "94.1%"}, {"smiles": "NC(C(=O)O)c1ccc([N+](=O)[O-])cc1", "note": "(stereo not given)", "growth": "95.8%"}, {"smiles": "O=C(/C=C\\c1ccccc1)N1c2ccccc2CC1c1c[nH]c2ccccc12", "note": "(stereo not given)", "growth": "73.5%"}, {"smiles": "O=C(Nc1cc(-c2ccccc2)[nH]n1)c1ccc(Cl)cc1", "growth": "42.1%"}, {"smiles": "O=c1cc(CP(=O)(O)O)c2cc(O)c(-c3ccccc3)cc2o1", "growth": "104%"}, {"smiles": "CCOC(=O)c1c(-c2ccc(O)cc2)c(C#N)c2c(C#N)c(N)nn2c1N", "growth": "22.5%"}, {"smiles": "CC(C)(C)c1ccc(C(=O)Nc2sc3c(c2C(N)=O)CCC(=O)C3)cc1", "growth": "3% (active)"}, {"smiles": "O=[N+]([O-])c1ccc(N=Nc2c(Cl)cc(O)cc2Cl)cc1", "growth": "-31.9% (active)"}, {"smiles": "Nc1nc2ncc(CNc3ccc(C(=O)N[C@@H](CCc4nn[nH]n4)C(=O)O)cc3)nc2c(=O)[nH]1", "growth": "109%"}, {"smiles": "COc1ccc(-c2nc(-c3nc4ccc(C)cc4[nH]3)cc3c2[nH]c2ccccc23)cc1", "growth": "31.4%"}, {"smiles": "c1ccc2[nH]c(SSc3nc4ncncc4[nH]3)nc2c1", "growth": "17.1%"}]}]}
